The values below come from PubChem BioAssay AID686979 (National Center for Advancing Translational Sciences (NCATS), 2013).

Out of some 420,000 compounds screened, about 50,000 (12%) were called active. Not shown: some 26% with an inconclusive outcome. The entries come from a sample that favours actives as a whole. Values without a mark were called inactive. Calls follow the shape of the dose curve; as a rule, active = well fitted inhibition curve with a large enough effect; inconclusive = small, poorly fitted or top-dose-only effect; inactive = flat fitted curve, though single readings scatter.
% is scaled to controls: 0 for no effect and ±100 for the full control effect; potency is read from the fitted curve at half-maximal effect.

A short description of this assay: qHTS for Inhibitors of human tyrosyl-DNA phosphodiesterase 1 (TDP1): qHTS in cells in presence of CPT. Also: nearly all actives have a fitted effect of over 55% in size. The settings on record: chicken DT40 Tdp1-/-;hTDP1 cells + 20 nM CPT, ATP luminescence, 48 h; series mostly up to 46.2 µM; activity change, negative = growth inhibition: at the top concentration. The source says:
Human tyrosyl-DNA phosphodiesterase 1 (TDP1) is a novel repair gene, and we propose to use it as a new target for anticancer drug development. TDP1 is not an essential protein, but under treatment with topoisomerase I poison (camptothecin: CPT), TDP1 works as a critical factor for cell survival. To directly identify novel TDP1 inhibitors active in a cellular environment, we have knocked-out the Tdp1 gene in chicken DT40 cells (Tdp1-/-) and generated a complemented counterpart cells that contains a stable transfection of the human TDP1 gene (Tdp1-/-;hTDP1 cells). For the primary screen, Tdp1-/-;hTDP1 cells will be exposed to small molecules in the presence or absence of CPT, and their growth kinetics will be evaluated after 48 hours by measuring ATP activity. […] The hit compounds will then be evaluated in the presence or absence of CPT using Tdp1-/- cells. […] In tertiary assays, biochemical gel-based assays will be used to assess whether the hit compounds specifically target TDP1. To this end, we have screened this cell line against the MLSMR in two primary screens. In one screen we add CPT and in the other we screen in the absence of CPT; this AID represents the screen where CPT was present. NIH Chemical Genomics Center [NCGC] NIH Molecular Libraries Probe Centers Network [MLPCN] MLPCN Grant: MH095538 Assay Submitter (PI): Yves Pommier, NCI
DT40-hTDP1 cells with 20 nM Camptothecin (add 20 microL of 1 mM CPT stock in 1 L of cell culture medium) were dispensed at 400 cells/5microL/well in tissue culture treated 1536-well white wall/solid bottom assay plates (Greiner Bio-One North America, NC, U.S.A.) using a Multidrop Combi 8 channel dispenser (Thermo Fisher, Waltham, MA, USA). 23 nL compounds and controls were transferred using the pin tool (Kalypsys, San Diego, CA, USA) to the assay plates. The assay plates were then incubated at 37 masculineC for a minimum 48 hr. Three microL of Cell Titer Glo solution was added to the plates and incubated at RT in dark for 30 min. Luminescence was read using ViewLux (Perkin Elmer) with 1 sec exposure slow speed, high gain and 2x binning.
Background: In qHTS, concentration-response curves come from the screen itself.
Take `Cc1cc(OC(C)C(=O)Nc2ccc(S(=O)(=O)Nc3onc(C)c3C)cc2)cc(C)c1Cl` (centres undefined): the “activity change, negative = growth inhibition” value is 5.33%.

`c1ccc(C2=Nc3cccc4cccc(c34)N2)cc1`: the Potency was 7.31 µM (active).

Turning to `Cc1ccnc2nc(C(=O)OCC(=O)N(CC(C)C)CC(C)C)nn12`, the “activity change, negative = growth inhibition” value is -0.985%.

For the molecule `O=C(NNS(=O)(=O)c1ccc(F)cc1)C1CCCCC1`, the “activity change, negative = growth inhibition” value was 2.3%.

For `COc1ccc(OCC(=O)Nc2cc(C)c(Cl)cc2OC)c([N+](=O)[O-])c1`, the “activity change, negative = growth inhibition” value is -1.34%.

Regarding `CCOC(=O)c1ccccc1NC(=O)c1nn(-c2ccc(OC)c(Cl)c2)c(=O)c2c1c1ccccc1n2C`, the “activity change, negative = growth inhibition” value was 13.7%.

Take `COc1cccc(NC(=O)CSc2nnc(-c3cccnc3)o2)c1`: the “activity change, negative = growth inhibition” value is -1.45%.

Take `Cc1cccc(N2CCN(c3ccc(C(=O)O)cc3NC(=O)c3ccccc3F)CC2C)c1` (centres undefined): the Potency was 23.1 µM (active).

Turning to `O=C(NCCOc1ccccc1)c1ccccc1F`, the “activity change, negative = growth inhibition” value is -3.48%.

For `COc1ccc(C2CC(c3cccs3)Nc3nnnn32)cc1` (centres undefined), the “activity change, negative = growth inhibition” value is 18.1%.

With `Cc1cccc(S(=O)(=O)N(C)C[C@H]2OCc3cnnn3CCCC(=O)N([C@@H](C)CO)C[C@H]2C)c1`, the “activity change, negative = growth inhibition” value is -21.2%.

`COC(C(=O)NCc1ccccc1C)c1ccccc1` (centres undefined): the “activity change, negative = growth inhibition” value is -4.58%.

For the molecule `COc1ccc(S(=O)(=O)N(CCCN2CCCC2=O)Cc2cc3c(C)ccc(C)c3[nH]c2=O)cc1`, the “activity change, negative = growth inhibition” value was -28.9%.

For `COc1ccc(-c2csc(-c3cccs3)n2)cc1OC`, the “activity change, negative = growth inhibition” value was -22.2%.

Turning to `CSC1=NC2(C)CCCCC2C12C=CC(=O)C=C2` (centres undefined), the “activity change, negative = growth inhibition” value was -2.58%.

Regarding `CC1CC2=C(CC1/C=N/NC(N)=S)C(C)(C)CCC2` (centres undefined), the Potency is 4.11 µM (active).

As for `Cc1cc(C(=O)N2CCN(c3ccccn3)CC2)c(C)o1`, the Potency is 17.8 µM (active).

For the molecule `CCCC(=O)N(CCN1CCOCC1)c1nc2ccc(OCC)cc2s1`, the “activity change, negative = growth inhibition” value was -19.4%.

Turning to `O=C(CNCCC1=CCCCC1)Nc1ccccc1N1CCCCCC1`, the Potency is 20.6 µM (active).

`COc1ccc(CCNC(=O)CSc2nc3[nH]ncc3c(=O)n2-c2cccc(C(F)(F)F)c2)cc1OC`: the “activity change, negative = growth inhibition” value was 4.43%.

`COC(=O)c1ccccc1NC(=O)C1CCN(S(=O)(=O)c2cc(OC)ccc2OC)CC1`: the Potency is 23.1 µM (active).

As for `CC(=O)Nc1c(-c2ccc(C)cc2)nc2ccc(Cl)cn12`, the “activity change, negative = growth inhibition” value is 8.94%.

Consider `Cc1cc(C)c2c(=O)[nH]c(SCC(=O)Nc3ccc(Br)cc3)nc2n1`, for which the “activity change, negative = growth inhibition” value is -23.8%.

In the case of `O=C1N(Cc2ccc3c(c2)OCO3)c2ccccc2C1(O)c1c[nH]c2ccccc12` (centres undefined), the Potency is 18.4 µM (active).

With `CCCOc1ccc(F)cc1-c1cc(C(=O)NCc2ccc(F)cc2)[nH]n1`, the Potency was 14.6 µM (active).

As to `N#Cc1ccc(-c2ccc3nccn3c2)cc1`, the “activity change, negative = growth inhibition” value was 7.78%.

`O=C(CCCOc1ccccc1)NNC(=O)c1ccc(Cl)cc1`: the “activity change, negative = growth inhibition” value was 1.38%.

Consider `CCN(CC)C(=O)C1=C(C)N(Cc2ccc(OC)cc2)C(=O)C(CC(=O)NCc2ccco2)C1` (centres undefined), for which the “activity change, negative = growth inhibition” value is -18.4%.

Regarding `COc1ccc(OCC(=O)N2CCN(C(=O)COc3ccccc3)CC2)cc1`, the “activity change, negative = growth inhibition” value is -6.66%.

Turning to `COc1cccc(CNC(=O)Cn2c(=O)c3cccn3c3ccc(F)cc32)c1OC`, the “activity change, negative = growth inhibition” value is -10.8%.

Turning to `CC(C)=CC1C(C(=O)O)C1(C)C` (centres undefined), the “activity change, negative = growth inhibition” value was -2.77%.

With `N#Cc1c(-c2ccccc2)nc(SCc2cccc(C(F)(F)F)c2)[nH]c1=O`, the “activity change, negative = growth inhibition” value was -0.969%.

Turning to `CCOC(=O)C1CCCN(C(=O)CN(c2ccc(OC)cc2)S(=O)(=O)c2c(C)noc2C)C1` (centres undefined), the “activity change, negative = growth inhibition” value was -48.7%.

Regarding `N#CCC(=O)NC1CCC(CC2CCC(NC(=O)CC#N)CC2)CC1` (centres undefined), the “activity change, negative = growth inhibition” value was -2.97%.

On to `CCn1c(CNC(=O)c2cc(OC)c(OC)c(OC)c2)cc2cc(C)ccc21`, for which the Potency was 20.6 µM (active).

Regarding `C/C(=C/c1ccccc1)C(=O)N1CCN(c2ccccc2)CC1`, the “activity change, negative = growth inhibition” value was -19.7%.

On to `CC(Oc1ccc(F)cc1)C(=O)N1CCN(c2ncccn2)CC1` (centres undefined), for which the “activity change, negative = growth inhibition” value was -7.25%.

Take `Clc1ccc(-n2nnnc2-c2cnc(-c3ccccn3)nc2-c2cccs2)cc1`: the Potency was 6.51 µM (active).

As for `O=C(CCCCCNC(=O)c1ccccc1)N/N=C/c1ccccc1`, the “activity change, negative = growth inhibition” value is -4.67%.

Take `O=C(CC1CCCCC1)NCc1ccco1`: the “activity change, negative = growth inhibition” value is 16.5%.

Take `Cc1ccc(C)c(NC(=O)Cn2ccn(-c3ccc(F)cc3)c(=O)c2=O)c1`: the “activity change, negative = growth inhibition” value is 8.32%.

With `COc1cc(C(=O)Nc2ccc(OCc3cc(=O)n4ccc(C)cc4n3)cc2)cc(OC)c1OC`, the “activity change, negative = growth inhibition” value is -7.29%.

`O=C(Nc1ccc(-c2csc(Nc3cccc(C(F)(F)F)c3)n2)cc1)c1cccc(C(F)(F)F)c1`: the Potency is 9.2 µM (active).

In the case of `Cc1ccc(Sc2cc(C(=O)c3ccccc3C(=O)O)ccc2[N+](=O)[O-])cc1`, the “activity change, negative = growth inhibition” value was -8.99%.

Consider `Cc1ccc2c(c1)C1C[N+](C)(CC(=O)c3ccccc3)CCC1N2C(=O)c1ccccc1Cl` (centres undefined), for which the “activity change, negative = growth inhibition” value was -1.83%.

As for `O=C(NNc1nc(N2CCCC2)nc(N2CCCC2)n1)c1ccccc1`, the “activity change, negative = growth inhibition” value was 0.8%.

As for `COc1ccccc1NC(=O)c1c(Br)cnn1C`, the “activity change, negative = growth inhibition” value is -14.9%.

Take `O=C(N/N=C/c1cccnc1)c1cc2ccccc2cc1O`: the “activity change, negative = growth inhibition” value is -19.2%.

In the case of `Cc1ccc2[nH]c(=O)c(CN(C)S(=O)(=O)c3cccc4nonc34)cc2c1`, the Potency result was “inactive”.

Regarding `Cc1cc(C)c(C(=O)CSc2nc(C)cc(=O)[nH]2)c(C)c1`, the “activity change, negative = growth inhibition” value was -9.01%.

Turning to `COc1cc(NS(=O)(=O)c2ccc(NC(C)=O)cc2)cc(OC)c1`, the Potency is 14.6 µM (active).

`C=CCNc1scc(-c2ccccc2)[n+]1CC=C`: the “activity change, negative = growth inhibition” value is -12.3%.

With `Cn1cccc1C(=O)N1CCc2ccccc2C1`, the “activity change, negative = growth inhibition” value was -15.1%.

Consider `COc1ccc2c(CC(=O)NNC(=O)c3ccccc3F)coc2c1`, for which the “activity change, negative = growth inhibition” value was -0.595%.

Take `CCN([C@H](CO)C(C)C)S(=O)(=O)c1ccccc1Br`: the “activity change, negative = growth inhibition” value is -1.97%.

Regarding `CNC(=O)C(NC(=O)c1ccccc1)=C(C)C`, the “activity change, negative = growth inhibition” value is 1.28%.

Take `Cc1ccc(/C=N/NC(=O)c2sccc2OCc2ccc(F)cc2)cc1`: the Potency is 16.4 µM (active).

With `Cc1nc2cc(NC(=O)[C@@H]3C[C@@H](Sc4ccccn4)CN3Cc3ccccc3C)ccc2s1`, the “activity change, negative = growth inhibition” value was 6.85%.

Take `C=Cn1cc[n+](CC(=O)c2ccc(OC)c(OC)c2)c1`: the “activity change, negative = growth inhibition” value is -2%.

On to `C=CCN1C(=NC(=O)COc2ccccc2)SC2CS(=O)(=O)CC21` (centres undefined), for which the “activity change, negative = growth inhibition” value was -2.8%.

As for `CCOc1ccc(N(CC(=O)NCC2CCCO2)S(=O)(=O)c2ccc(C)cc2)cc1` (centres undefined), the “activity change, negative = growth inhibition” value is -25.1%.

Turning to `COc1cccc(N(C(=O)CNC(=O)c2ccco2)C(C(=O)NC2CCCCC2)c2cccnc2)c1` (centres undefined), the “activity change, negative = growth inhibition” value is 7.98%.

As to `CC(=O)CC(CC(=O)NC1CCCCC1)c1ccccc1` (centres undefined), the “activity change, negative = growth inhibition” value is -7.82%.

Take `O=C(CNC(=O)c1ccc(F)cc1)c1ccccc1`: the Potency entry was “inactive”.

With `Cc1ccc(S(=O)(=O)N2CCCCC2)cc1NC(=O)[C@@H]1CCCN1C(=O)c1cccs1`, the “activity change, negative = growth inhibition” value is 7.21%.

For `Cc1ccc(-c2cc(C(=O)Nc3nn[nH]n3)c3ccccc3n2)c(C)c1`, the “activity change, negative = growth inhibition” value was 10.7%.

In the case of `Cc1ccc2nc(NC(=O)CSc3nc(=O)n(CCCN(C)C)c4c3CCC4)sc2c1`, the Potency was 9.2 µM (active).

`O=C(NCc1ccco1)C1CCCN(S(=O)(=O)c2cccc3nonc23)C1` (centres undefined): the “activity change, negative = growth inhibition” value is -10.4%.

As to `CC(=O)Nc1cccc(OCC(=O)/C=C2\N(C)c3ccccc3C2(C)C)c1`, the Potency was 6.51 µM (active).
